This is an account of results in PubChem BioAssay AID1224862 (National Center for Advancing Translational Sciences (NCATS), 2016).

Inconclusive results are not listed. A call without a number means that no potency is given here. Active and inactive are the calls of the source. Calls follow the shape of the dose curve; as a rule, active = well fitted cell-killing curve with a large enough effect; inconclusive = small, poorly fitted or top-dose-only effect, or effect the other way; inactive = flat fitted curve, though single readings scatter.

A short description of this test: Compound cytotoxicity measured by an ATP content assay as a counter-screen for lead compounds in human astrocytoma cell line (SNB-19). Conditions: SNB-19 astrocytoma viability, ATP luminescence; series mostly up to 46.1 µM. As to the method:
National Center for Advancing Translational Sciences [NCATS] Johns Hopkins University School of Medicine Florida State University Assay Overview: Many compounds can cause cytotoxicity at high compound concentrations. […] The compound cytotoxicity may also cause side effects or toxicity in human. Thus, the compound cytotoxicity needs to be measured in each cell type and each compound incubation time - same as these in the compound screening assay. The compound cytotoxicity can be measured by cell viability assays such as the ATP content assay. We use an ATP content assay kit for cell viability measurement. It measures ATP content (level) in human astrocytoma cell line (SNB-19) using a luminescence readout that is proportional to viable cell numbers. Decrease in the luminescence signal after the compound treatment indicates reduced cell viability and cell death caused by compound treatment.
Assay Protocol Summary: The medium for SNB-19 cells is composed of RPMI 1640 (ATCC, Cat.# 30-2001), 10% fetal bovine serum (FBS) (GE healthcare Life Sciences, Cat.# SH30071.03), and 1% Pen/Strep (Gibco, Cat.# 15140-122). The ATP content assay kit (PerkinElmer, Cat.# 6016731) was used to determine cell viability. The reagent was reconstituted and prepared as described by the manufacturer. Cells were seeded in 384- or 1536-well assay plates and cultured at 37 C with 5% CO2 for 16 to 20 hours. The typical cell seeding density in the 1536-well plate assay is 250 cells/well in 3ul medium for SNB-19 cells in tissue culture treated plates. Compounds were added to cells and incubated for a specific time such as 6, 24, or 72 hours before addition of the reagent mixture of the ATP content assay kit at 1:1 ratio. After incubation at room temperature for 10 minutes, the luminescence intensity in assay plates was measured using a ViewLux plate reader (PerkinElmer). […] The percentage inhibitions of the decreased cell viability by small molecules were then calculated that indicate compound cytotoxicity.
A general note: The purpose of a counterscreen is to sort out artefacts and off-target activity.
Consider `Cc1c(N)c(=O)n(-c2ccccc2)n1C`, for which the Potency entry was “inactive”.
With `c1ccc(CCNc2nc(-c3ccccc3)cs2)cc1`, the Potency entry was “inactive”.
Then `CCCCCCCCCCCC(=O)[O][Sn]([CH2]CCC)([CH2]CCC)[O]C(=O)CCCCCCCCCCC`, with “inactive”; and `C[C@@H](O[C@H]1OCCN(Cc2n[nH]c(=O)[nH]2)[C@@H]1c1ccc(F)cc1)c1cc(C(F)(F)F)cc(C(F)(F)F)c1`, with “inactive”; and `CS(=O)(=O)c1ccc(-c2cn3ccccc3n2)cc1`, with 12.3 µM (active).
Then `O=C(Nc1ccc(C(=O)O)c(O)c1)c1ccccc1`, with “inactive”; and `O=C(O)[C@@H](c1ccc(OCc2ccc3ccccc3n2)cc1)C1CCCC1`, with “inactive”.
Then `COc1cc2nc(-c3ccc(N4CCN(C)CC4)cc3)nc(NCCN3CCOCC3)c2cc1OC`, with “inactive”; and `CN1CC(=O)N/C1=N/C(=O)Nc1cccc(Cl)c1`, with “inactive”; and `CCOC1OC(=O)C[C@H]1NC(=O)[C@@H]1CCCN1C(=O)[C@@H](NC(=O)c1ccc(N)c(Cl)c1)C(C)(C)C` (stereo not given in full), with “inactive”.
On to `CC=CC[C@@H](C)C(=O)[C@H]1C(=O)N[C@@H](C(C)C)C(=O)N(C)CC(=O)N(C)[C@@H](CC(C)C)C(=O)N[C@@H](C(C)C)C(=O)N(C)[C@@H](CC(C)C)C(=O)N[C@@H](C)C(=O)N[C@H](C)C(=O)N(C)[C@@H](CC(C)C)C(=O)N(C)[C@@H](CC(C)C)C(=O)N(C)[C@@H](C(C)C)C(=O)N1C`, for which the Potency result was “inactive”.
In the case of `O=C(Oc1ccccc1)c1cccc(C(=O)Oc2ccccc2)c1` it was “inactive”.
Then `O=c1oc2cc(O)ccc2s1`, with “inactive”; and `CN(C)c1cc(NC(=O)CNC(C)(C)C)c(O)c2c1C[C@@H]1C[C@H]3[C@H](N(C)C)C(=O)C(C(N)=O)=C(O)[C@@]3(O)C(=O)C1=C2O`, with “inactive”.
Then `Nc1ccc(O)c(C(=O)O)c1`, with “inactive”.
With `O=C(Nc1ccc(OC(F)(F)F)cc1)c1sccc1NCc1ccnc2ccccc12`, the Potency result is “inactive”.
In the case of `Cc1oncc1C(=O)Nc1ccc(C(F)(F)F)cc1` it was “inactive”; in that of `CCOCCOC(=O)/C=C/c1ccc(OC)cc1`, “inactive”; in that of `O=C1C[C@@H](c2ccc(O)cc2)Oc2cc(O)cc(O)c21`, “inactive”.
In the case of `CCC(C)SSc1ncc[nH]1` (stereo not given) it was “inactive”; in that of `CC1(C)Cc2c(sc(NC(=S)NC(=O)c3ccccc3)c2C(=O)O)CO1`, “inactive”.
Then `COc1cc2nc(N3CCN(C(=O)C4CCCO4)CC3)nc(N)c2cc1OC` (stereo not given), with “inactive”.
Turning to `O=C(O)CCC(=O)c1ccc(-c2ccccc2)cc1`, the Potency entry is “inactive”.
Then `COc1cccc2c1C(=O)c1c(O)c3c(c(O)c1C2=O)C[C@@](O)(C(=O)CO)C[C@@H]3O[C@H]1C[C@H](N)[C@H](O[C@@H]2CCCCO2)[C@H](C)O1`, with “inactive”; and `CC(C(=O)O)c1ccc(C(=O)c2cccs2)cc1` (stereo not given), with “inactive”.
Regarding `O=C(O)c1ccccc1NCCc1ccccc1`, the Potency result was “inactive”.
Then `O=c1[nH]nc(Sc2ncc([N+](=O)[O-])s2)n1-c1ccc2c(c1)OCCO2`, with 4.89 µM (active).
In the case of `O=C1c2ccccc2C(=O)c2c1ccc(O)c2O` it was “inactive”; in that of `O=C(OCc1ccccc1)c1ccc(O)cc1`, “inactive”; in that of `CO[C@H]1C(=O)[C@]2(C)[C@@H](OC)C[C@H]3OC[C@@]3(OC(C)=O)[C@H]2[C@H](OC(=O)c2ccccc2)[C@]2(O)C[C@H](OC(=O)[C@H](O)[C@@H](NC(=O)OC(C)(C)C)c3ccccc3)C(C)=C1C2(C)C`, “inactive”.
In the case of `CC(O)=C(C#N)C(=O)Nc1ccc(C(F)(F)F)cc1` it was 8.69 µM (active); in that of `O=C1c2ccccc2-[n+]2ccc3c([nH]c4ccccc43)c21`, 4.35 µM (active); in that of `CCN1/C(=C/C=C/c2sc3ccccc3[n+]2CC)Sc2ccccc21`, “inactive”.
Regarding `NC(=O)c1cccc2[nH]c(-c3ccc([C@H]4CCCN4)cc3F)nc12`, the Potency was 5.48 µM (active).
Then `CC(C(=O)O)c1ccc(C(=O)c2ccccc2)s1` (stereo not given), with “inactive”; and `Oc1cc(O)cc(/C=C/c2ccc(O)c(O)c2)c1`, with 24.5 µM (active); and `CC(C(=O)O)c1ccc(-c2ccccc2)c(F)c1` (stereo not given), with “inactive”.
In the case of `N#C/C(=C\c1ccc(O)c(O)c1)C(=O)Nc1ccccc1`, the Potency entry was “inactive”.
Then `O=S(=O)(O)CCSSCCS(=O)(=O)O`, with “inactive”; and `Cc1[nH]c(C=C2C(=O)Nc3ccccc32)c(C)c1CCC(=O)O`, with “inactive”.
